Screens: PubChem, National Center for Advancing Translational Sciences (NCATS)
D2 antagonist: antagonists of human D2 dopamine receptor | P14416 | AID 485344 | HEK293 TREx D2 cells, calcium flux, dopamine EC80 | inhibition, % at 10 µM | 340,000 tested, 2% active; in the data active = inhibition above about 30%; inactive = below that, where a call was filed; also: 0% is about no effect
Target sequence (P14416 whole entry, looked up): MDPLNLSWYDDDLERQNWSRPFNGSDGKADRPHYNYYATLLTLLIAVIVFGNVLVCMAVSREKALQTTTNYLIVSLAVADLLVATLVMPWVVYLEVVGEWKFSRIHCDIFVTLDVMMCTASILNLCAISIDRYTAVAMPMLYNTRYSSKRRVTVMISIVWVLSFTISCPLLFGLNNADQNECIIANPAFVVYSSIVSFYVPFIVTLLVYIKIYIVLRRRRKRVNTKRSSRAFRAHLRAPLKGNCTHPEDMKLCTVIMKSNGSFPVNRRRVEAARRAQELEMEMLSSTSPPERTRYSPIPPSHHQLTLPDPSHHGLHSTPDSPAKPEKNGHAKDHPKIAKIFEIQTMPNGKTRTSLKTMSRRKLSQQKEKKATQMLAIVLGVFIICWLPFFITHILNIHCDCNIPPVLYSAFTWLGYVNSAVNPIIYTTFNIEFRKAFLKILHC
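In this primary screen, negative modulation is detected by tracking calcium flux after an EC80 dopamine challenge in inducible HEK293 T-REx D2 cells preexposed to test compound for 180 s.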
D2 PAM-1: human D2 receptor positive allosteric modulation; P14416; DiscoveRx D2 beta-arrestin cells, luminescence, 90 min; 100% = 57 uM dopamine signal; potentiation, % (test concentration not listed); 360,000 tested, 0.23% active; in the data active = potentiation above about 50%; inconclusive = mostly about 30% to 49%
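PathHunter beta-arrestin assay in DiscoveRx D2 cells. Compounds were added with an EC20 of dopamine (50 nM final) for 90 min at 37 deg C. Luminescence was read 1 h after detection reagent, with 57 uM dopamine as the EC100 control.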
D2 PAM-2: D2 dopamine receptor (human) potentiation. HEK293 T-REx D2, calcium flux, EC20 dopamine potentiation. potentiation, % at 10 µM. 340,000 tested, 0.34% active;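 active = potentiation over 3 SD above the plate norm, cut at about 30% in these data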; also: 0% is about no effect
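Tetracycline-induced HEK293 T-REx cells force-coupled to calcium signalling expressed D2; compounds were pin-added after a 10 s baseline, read kinetically 180 s, then an EC20 dopamine challenge followed with a further 180 s calcium read.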
D2 ag-1: D2 dopamine receptor (human) agonism; 340,000 tested, 0.53% active; activation, % at 2 µM; AID 485358; HEK293 T-REx D2 cells, calcium flux agonist mode;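 active = activation over 3 SD above normal in the single-dose calcium agonist read, cut at about 30% in these data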; also: 0% is about no effect
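HEK293 Trex D2 cells, tetracycline-induced, o/n 30 C 5% CO2; no-wash Ca dye, RT 30–90 min; 10-cycle baseline, 23 nl cpd added, kinetic Ca read 180 s; agonist hits = positive Ca response.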
D2 ag-2: agonists of human D2 dopamine receptor (beta-arrestin); 360,000 tested, 0.084% active; activation, % (concentration not given with the values); P14416; DiscoveRx PathHunter D2 beta-arrestin, luminescence, 90 min; 100% = 57 uM dopamine signal; in the data active = activation above about 40%; inconclusive = between about 15% and that limit
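DiscoveRx PathHunter D2 beta-arrestin cells (2,100/well) attached overnight, then compound-stimulated 90 min at 37 C in HBSS/10 mM HEPES/0.1% Tween-20 buffer; beta-galactosidase complementation read by luminescence after 1 h at ambient temperature. Dopamine 57 uM final (EC100) as control.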
An asterisk follows results filed as active; u = inconclusive; x = no result given. The list is not random: actives were taken first. Their share in the collection is about 2.4%.

SMILES | D2 antagonist | D2 PAM-1 | D2 PAM-2 | D2 ag-1 | D2 ag-2
CC(C)CCNC(=O)C1(C)CCN1Cc1ccc2ccccc2c1 (stereo not drawn) | x | -3.3 | x | x | 4.8
CC(=O)Nc1cc(-c2ccccc2CN(C)C)cn2c(-c3ccc(C(C)=O)cc3)cnc12 | x | -1.9 | x | x | -5.7
O=C(CCc1nnc2n(Cc3ccccc3Cl)c(=O)c3ccccc3n12)Nc1ccc(F)cc1 | x | x | -9.3 | 0.0 | x
CCCOc1ccc(CNC(=O)c2oc3ccc4c(c3c2C)C(=O)CC(C)(CC)O4)cc1 (stereo not drawn) | x | x | 6.4 | 0.4 | x
Cc1ccc(Cl)cc1NC(=O)COC(=O)c1ccccc1O | 3.8 | -3.7 | -3.7 | -0.6 | -5.5
COc1cc(OC)c(C(=O)NC23CC4CC(CC(C4)C2)C3)cc1OC | -3.4 | 65.1* | -2.1 | 0.6 | -2.3
O=C1CCN(Cc2ccccc2)CCN1[C@H](COc1ccccc1)Cc1ccccc1 | -2.7 | -5.4 | 6.2 | 7.5 | 7.9
CCN(CC(=O)Nc1ccc(OC)cc1)C(=O)c1ccc2c(c1)NC(=O)C(C)S2 (stereo not drawn) | 18.1 | -15.1 | 5.7 | -2.1 | -0.3
O=C(CCc1nc(-c2cccs2)no1)Nc1ccccc1[N+](=O)[O-] | x | x | -4.9 | -0.9 | x
COC(=O)Cn1c(SCc2ccccc2)nc2ccccc21 | -1.4 | -3.8 | 31.3* | -0.6 | -0.5
Cc1cc(C)cc(NC(=O)CSc2nc3nc(C)cc(C)c3c(=O)[nH]2)c1 | 34.6* | 1.7 | -2.5 | 0.6 | 0.9
CCOc1cc2[nH]c(=O)n(CCC(=O)NCCc3ccc(OC)c(OC)c3)c(=O)c2cc1OCC | -3.1 | 7.3 | 35.4* | -0.1 | -1.0
COc1ccc(CNC(=O)C(CC(C)C)NS(=O)(=O)c2ccc3c(c2)CCN3C(C)=O)cc1 (stereo not drawn) | x | x | -1.1 | 0.4 | x
COc1ccc(CNC(=O)c2cc3oc4ccccc4c3n2C)cc1OC | x | x | -0.2 | 0.5 | x
CN(C)C(=O)c1cc(C(=O)c2ccccc2Cl)c[nH]1 | x | -0.2 | x | x | -0.9
Cc1ccc(C(=O)N/N=C\c2ccc(-c3ccc([N+](=O)[O-])cc3)o2)cn1 | 4.3 | 0.0 | 6.9 | 0.3 | 0.7
O=[N+]([O-])c1nn(-c2ccc3c(c2)OCCO3)n(O)c1=NC1CCCC1 | -1.1 | 74.6* | 8.7 | 0.9 | 7.7
CC(C)CC(C(=O)Nc1ccc2c(c1)OCCO2)N1C(=O)c2ccccc2C1=O (stereo not drawn) | 57.0* | -7.0 | -5.9 | -1.6 | 6.7
Cc1nc2ccc(NC(=O)c3ccc([N+](=O)[O-])cc3[N+](=O)[O-])cc2s1 | -3.0 | 51.6* | -9.1 | 0.2 | u
COc1ccc(NC(=O)Cn2cnc3c(nc4n3CCCCC4)c2=O)cc1Cl | x | x | -4.0 | 1.2 | x
CCN(CC)CCCOC(=O)C(c1ccccc1)c1ccccc1 | 49.7* | -82.0 | -21.4 | -2.3 | -5.4
S=C(NCc1ccc2c(c1)OCO2)NC1CCN(Cc2ccccc2)CC1 | 103.0* | -10.0 | -45.5 | 2.5 | -1.8
CCOC(=O)C1CCN(C(=O)c2ccc3c(=O)n4nc(Nc5ccccc5OC)sc4nc3c2)CC1 | x | -27.4 | x | x | -2.0
Cn1c(N)c(C(=O)/C=C/c2ccccc2)c(=O)[nH]c1=O | 53.6* | -2.0 | 4.8 | 0.8 | -1.1
COc1ccc(CCN2C(=O)c3oc4ccc(F)cc4c(=O)c3C2c2ccc(C(C)(C)C)cc2)cc1 (stereo not drawn) | x | x | -14.4 | 0.3 | x
SMILES | D2 antagonist | D2 PAM-1 | D2 PAM-2 | D2 ag-1 | D2 ag-2
CC(=O)Nc1ccc(Oc2sc(C(=O)c3ccccc3)c(N)c2C#N)cc1 | 31.5* | -9.7 | -5.0 | 0.2 | -3.0
Cc1ccc2[nH]c(=O)c(CN(CCCN3CCOCC3)C(=O)Nc3ccc(Cl)cc3)cc2c1 | 31.3* | -14.0 | -0.7 | -0.4 | 4.4
CC(C)C[C@@H](CNCC(=O)[C@H](Cc1ccccc1)NC(=O)c1[nH]cnc1C(=O)N[C@H](CN)CC(C)C)NC(=O)c1nc[nH]c1C(=O)N[C@@H](CC(=O)O)C(=O)O | x | -5.3 | x | x | -2.6
COc1ccc(C2CC(O)(c3ccccc3)Oc3c(C)ccc(C)c32)cc1 (stereo not drawn) | 3.7 | -3.2 | 20.8 | 0.6 | -3.6
Cc1ccc2cccc(NC(=S)NC(=O)c3ccccc3)c2n1 | 4.4 | -12.8 | 33.0* | 0.0 | -2.6
COc1ccccc1CCC(=O)OCC(=O)Nc1cc(S(=O)(=O)N2CCOCC2)ccc1C | 33.0* | -23.2 | -5.6 | 1.7 | -3.2
C=CCn1c(SCC(=O)N2CCC(C)CC2)nc2c([nH]c3ccccc32)c1=O | x | -3.8 | x | x | 2.3
COC(=O)c1sccc1NC(=S)N1CCC(C(N)=O)CC1 | 36.5* | 0.9 | 1.6 | -0.1 | -3.6
O=C(C1CCCN(S(=O)(=O)c2cccc3nonc23)C1)N1CCN(c2cccc(C(F)(F)F)c2)CC1 (stereo not drawn) | x | x | 5.4 | 0.3 | x
CC(C)N(Cc1nc(-c2ccccc2)no1)C(=O)CN1C(=O)c2ccccc2C1=O | -5.6 | 4.5 | 35.8* | 0.3 | 5.5
CCCSc1nc(=O)c2c(n1C)NC(=O)CC2c1cccc(F)c1F (stereo not drawn) | x | x | 7.8 | 1.4 | x
OCC1(CCOc2ccccc2)CCN(Cc2ccccc2OC(F)F)CC1 | -2.6 | -24.5 | -17.1 | 0.3 | -1.3
COc1ccc(N2CC(NC(=O)COc3ccc(F)cc3)CC2=O)cc1OC (stereo not drawn) | x | x | -0.8 | 0.4 | x
CCOc1ccc(CNCCN2CCCC2)cc1 | 74.1* | -14.4 | -18.7 | 0.6 | -3.9
CC(C)[C@@H](C(=O)OCC(=O)Nc1ccc2c(c1)OCO2)N1C(=O)c2ccccc2C1=O | 46.3* | -15.1 | 1.2 | -1.0 | 0.9
O=C(ONC1=NCCCCC1)c1cccc([N+](=O)[O-])c1 | -4.6 | 54.7* | 0.5 | 0.0 | 8.2
CCN1CCSc2ccc(C(=O)NCc3ccc(OC(C)C)cc3)cc21 | 59.7* | -12.0 | -14.1 | 1.8 | -3.8
CCn1c2c(c(=O)n3ncc(C(=O)Nc4ccc(F)cc4Cl)c13)CN(Cc1ccc(OC)cc1)CC2 | x | x | -0.2 | -1.9 | x
COC(=O)c1ccc(C(=O)OC)c(NC(=O)CN2CCN(c3ccccc3)CC2)c1 | -34.7 | -15.7 | 7.4 | 0.0 | -2.6
Oc1ccc(NC(=S)Nc2ccc(O)cc2)cc1 | 16.6 | -1.6 | 30.6* | -0.6 | 11.8
N=c1c(C(=O)NCc2ccco2)cc2c(=O)n3ccccc3nc2n1Cc1ccccc1 | 37.8* | -32.1 | -21.5 | -0.2 | -3.3
CCN(CC)CCNC(=O)c1cc2c(=O)n(C)c3ccccc3c2n1C | 37.0* | -12.7 | 15.3 | 0.1 | -1.8
Cc1c(C(=O)NCCC2=CCCCC2)oc2ccc(S(=O)(=O)N3CCOCC3)cc12 | 5.3 | 19.5 | -2.6 | -0.2 | -1.1
Cc1ccc(-n2cnc3c(=O)[nH]cnc32)cc1[N+](=O)[O-] | x | -1.3 | x | x | -1.5
